# According to PubChem BioAssay (NCATS):
# “And” between values parts separate entries of the source, which are not always exact repeats. Equal values may be shown once. Inconclusive results are not listed. The source holds several records for some structures; these can differ, active in one and inactive in another. The source made the active and inactive calls. Unless noted, calls follow the shape of the dose curve; as a rule, active = well fitted curve in the direction sought with a large enough effect; inconclusive = small, poorly fitted or top-dose-only effect, or another doubt; inactive = no such curve, though single readings can be large; an effect the other way counts as inactive or inconclusive.
# Assays:
# [1] = qHTS Assay for Identifying Gametocytocidal Compounds (AID 743244);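 also: % is scaled to controls: 0 for no effect and ±100 for the full control effect; actives lower the fluorescent signal which means gametocytes are killed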; conditions: P. falciparum 3D7 stage III-V gametocytes, alamarBlue, 72 h; max response: stronger effect = lower value
# Outline: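 Viability read-out was resazurin reduction (alamarBlue, 24 h) measured at Ex 525/Em 598 nm. Beforehand, late-stage (III-V) 3D7 P. falciparum gametocytes at 20,000 cells/well were incubated with compound 72 h at 37C under 5% CO2.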
# [2] = High-throughput drug toxicity screening in the BPDCN cell line Cal-1 (AID 1224825; call rule not given here); conditions: Cal-1 BPDCN cell viability, qHTS; at 45.8 µM (top of the series) unless noted
# Outline: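 Exponentially growing Cal-1 cells, 500 per well in phenol red-free RPMI with 10% FBS, were exposed to compounds for 48 h at 37 °C, 5% CO2. Viability was read by CellTiter-Glo luminescence and normalised to DMSO (100%) and 9.2 uM bortezomib (0%).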
# [3] = qHTS assay for measurement of the activity of small molecule inhibitors on Zika virus induced Caspase-3 activity in human iPSC derived neural progenitor cells (hNPCs) (AID 1224857); also: nearly all actives have a fitted effect of over 65% in size; also: potency is read from the fitted curve at half-maximal effect
# Outline: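 Percent inhibition of virus-induced caspase-3/7 luminescence (Caspase-Glo), scaled between uninfected cells and Zika-infected cells. hNPCs received compound 1 hr before ZIKV at 2 FFU/cell, with 6 hours infection at 37 C.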
# [4] = qHTS assay for measurement of the activity of small molecule inhibitors on Zika virus induced Caspase-3 activity in human astrocytoma cells (AID 1224859);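 also: plate controls were ZIKV-infected untreated cells for no effect and uninfected cells for full effect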
# Outline: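 Luminescent caspase-3/7 read-out (30 min reagent, room temperature) in human SNB-19 cells infected 6 h with ZIKV (2 FFU/cell) after 1 h compound pre-incubation; Data were normalised to uninfected and infected wells.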
# [5] = qHTS profiling of the MIPE4 collection as inhibitors of Plasmodium falciparum (3D7) proliferation (AID 743344; call rule not given here;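 also: scaled between DMSO vehicle wells and 0.29 µM artemisinin as full inhibition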); conditions: P. falciparum 3D7 in erythrocytes, SYBR Green DNA fluorescence, 72 h; at 28.5 µM (top of the series) unless noted
# Outline: (§1)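 Erythrocytes infected with P. falciparum (0.3% parasitemia, 2.5% hematocrit) incubated with compounds 72 h at 37 C, 5% CO2. Lysis with saponin/Triton buffer containing SYBR Green I, overnight at room temperature in the dark; DNA fluorescence (485/535 nm) normalised to 0.29 uM artemisinin and DMSO.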
# [6] = qHTS profiling of the MIPE4 collection as inhibitors of Plasmodium falciparum (DD2) proliferation (AID 743345; call rule not given here); conditions: P. falciparum Dd2 in erythrocytes, SYBR Green DNA, 72 h; at 28.5 µM (top of the series) unless noted
# Outline: as §1
# [7] = qHTS profiling of the MIPE4 collection as inhibitors of Plasmodium falciparum (DD2) proliferation (Rep 2) (AID 743346; call rule not given here); conditions: P. falciparum Dd2 in erythrocytes, SYBR Green DNA, 72 h; at 28.5 µM (top of the series) unless noted
# Outline: as §1
# [8] = qHTS profiling of the MIPE4 collection as inhibitors of Plasmodium falciparum (HB3) proliferation (AID 743347; call rule not given here;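 also: plate controls were DMSO vehicle wells for no effect and artemisinin wells for full effect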); conditions: P. falciparum HB3 in erythrocytes, SYBR Green DNA, 72 h; at 28.5 µM (top of the series) unless noted
# Outline: as §1
# [9] = qHTS assay for small molecule agonists of the antioxidant response element (ARE) signaling pathway measured by Nrf2-dependant transcriptional activity - cell viability counter screen (AID 720653; active = well fitted curve in the direction sought with a large enough effect in the repeat runs; an effect the other way counts as inactive or inconclusive; also: % is scaled to controls: 0 for no effect and ±100 for the full control effect); conditions: ARE-bla HepG2 viability, CellTiter-Glo ATP luminescence, 16 h; max response: stronger effect = lower value
# Outline: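 ARE-bla HepG2 cells (2,000/well) rested 5 hrs at 37C/5% CO2, then exposed to compounds in DMSO for 16 hrs. Viability was read in the same wells as intracellular ATP by luminescence, 30 min at room temperature after reagent addition.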
# [10] = biological target: T1, Hexokinase-4 (Homo sapiens) + Glucokinase regulatory protein (Homo sapiens) (UniProt P35557+Q14397); assay: qHTS assay for inhibitors of recombinant human GCK-GKRP interaction: Diaphorase-coupled assay (AID 743205)
# T1 sequence (P35557 whole entry, looked up): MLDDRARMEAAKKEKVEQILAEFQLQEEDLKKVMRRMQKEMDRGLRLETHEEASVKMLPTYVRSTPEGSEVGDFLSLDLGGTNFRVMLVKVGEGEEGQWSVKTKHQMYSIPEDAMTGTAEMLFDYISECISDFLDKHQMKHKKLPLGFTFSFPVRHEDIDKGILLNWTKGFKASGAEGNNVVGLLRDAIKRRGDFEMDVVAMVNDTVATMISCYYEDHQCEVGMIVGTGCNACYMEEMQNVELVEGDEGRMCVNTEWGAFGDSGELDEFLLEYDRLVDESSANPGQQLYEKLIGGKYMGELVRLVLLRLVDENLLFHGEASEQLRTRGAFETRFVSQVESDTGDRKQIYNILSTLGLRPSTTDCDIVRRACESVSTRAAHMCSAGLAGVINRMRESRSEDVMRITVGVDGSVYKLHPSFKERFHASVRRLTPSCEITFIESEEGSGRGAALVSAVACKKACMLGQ
# T1 sequence (Q14397 whole entry, looked up): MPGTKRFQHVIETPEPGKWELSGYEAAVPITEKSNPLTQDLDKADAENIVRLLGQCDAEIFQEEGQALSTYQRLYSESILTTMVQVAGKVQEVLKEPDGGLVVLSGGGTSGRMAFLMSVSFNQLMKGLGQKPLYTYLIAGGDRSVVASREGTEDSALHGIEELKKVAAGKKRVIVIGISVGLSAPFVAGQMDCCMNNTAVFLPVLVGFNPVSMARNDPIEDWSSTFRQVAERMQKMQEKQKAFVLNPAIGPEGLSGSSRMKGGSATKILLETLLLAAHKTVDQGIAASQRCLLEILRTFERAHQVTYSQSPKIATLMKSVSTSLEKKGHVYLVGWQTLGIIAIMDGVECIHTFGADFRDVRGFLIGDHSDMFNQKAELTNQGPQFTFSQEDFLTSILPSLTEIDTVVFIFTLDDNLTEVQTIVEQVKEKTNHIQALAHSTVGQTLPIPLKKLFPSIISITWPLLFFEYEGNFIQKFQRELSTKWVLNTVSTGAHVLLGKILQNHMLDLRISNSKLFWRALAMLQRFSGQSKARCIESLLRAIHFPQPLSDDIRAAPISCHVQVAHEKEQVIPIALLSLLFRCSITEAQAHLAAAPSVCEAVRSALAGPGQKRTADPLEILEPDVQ
# Outline: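 25 mM Hepes pH 7.6, 5 mM glucose, 0.4 mM ATP, 4 U/ml G6PDH; 10 nM each GST-GCK/FLAG-GKRP. Kinetic fluorescence read, 1/min × 30 min. Normalized: DMSO ± enzyme = max/min.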
# [11] = biological target: T1, Hexokinase-4 (Homo sapiens) + Glucokinase regulatory protein (Homo sapiens); assay: qHTS assay for inhibitors of recombinant human GCK-GKRP interaction: ADP-Glo assay (AID 743206);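 also: plate controls were DMSO plus enzyme for no effect and no enzyme for full effect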
# Outline: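 GST-GCK and FLAG-GKRP (15 nM each in the dispensed mix, with 2 uM S6P) react with 0.4 mM ATP and 5 mM glucose (final) in Hepes pH 7.6 for 60 min at room temperature. ADP is measured by ADP-Glo luminescence.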
# [12] = biological target: T1, Hexokinase-4 (Homo sapiens) + Glucokinase regulatory protein (Homo sapiens); assay: qHTS assay for inhibitors of recombinant human GCK-GKRP interaction: HTRF assay (AID 743207);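 also: 0% = DMSO with GCK present and -100% = DMSO wells lacking GCK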
# Outline: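 5 nM GST-GCK + 5 nM FLAG-GKRP + 2 uM S6P, pH 7.1 buffer (25 mM Hepes, 2 mM MgCl2, 25 mM KCl, 1 mM DTT, Tween/BSA); pin-transferred cpd; anti-FLAG XL665/anti-GST K; 60 min RT; HTRF.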
# [13] = qHTS assay for cell viability of HEK293 cells (AID 743288); conditions: ATP luminescence (CellTiter-Glo), 18 h; max response: stronger effect = lower value; also: % is scaled to controls: 0 for no effect and ±100 for the full control effect; nearly all actives have a fitted effect of over 50% in size
# Outline: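 HEK293 parental, 2,000 cells/well; ≥5 h pre-incubation 37 C; pintool compound addition; 18 h, 37 C; CellTiter-Glo 30 min RT; luminescence read.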
# [14] = qHTS assay for cell viability of the p53RE-bla HCT-116 cell line (AID 743292); also: % is scaled to controls: 0 for no effect and ±100 for the full control effect; nearly all actives have a fitted effect of over 55% in size
# Outline: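 After plating at 4,000 cells per well and a 5 h rest at 37 C, HCT-116 cells carrying p53RE-bla received test chemicals in DMSO. Sixteen hours later at 37 C, CellTiter-Glo was added and luminescence recorded following 30 min at room temperature.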
# [15] = qHTS profiling for inhibitors of Plasmodium falciparum (3D7) proliferation (AID 743322);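 also: infected erythrocytes exposed to compound for 72 h before lysis; 100% = DMSO vehicle wells and 0% = 0.29 µM artemisinin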; conditions: P. falciparum 3D7 proliferation; at 28.7 µM (top of the series)
# Outline: as §1
# [16] = qHTS profiling for inhibitors of Plasmodium falciparum (DD2) proliferation (AID 743323; call rule not given here); conditions: lower = more inhibition; at 28.7 µM (top of the series)
# Outline: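 Parasite proliferation measured via DNA-dye fluorescence, as uninfected erythrocytes lack DNA. Cultures at 0.3% parasitemia and 2.5% hematocrit incubated 72 h with compound; signal scaled between vehicle and 0.29 uM artemisinin wells.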
# [17] = qHTS profiling for inhibitors of Plasmodium falciparum (HB3) proliferation (AID 743324); conditions: Plasmodium falciparum HB3 blood-stage proliferation; at 28.7 µM (top of the series);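 also: 100% = DMSO vehicle wells and 0% = artemisinin-treated control wells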
# Outline: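 P. falciparum HB3 grown in erythrocytes (0.3% parasitemia, 2.5% hematocrit final) with compound for 72 h at 37 C, 5% CO2. Parasite DNA detected by SYBR Green after saponin/triton lysis overnight; normalized to 0.29 uM artemisinin and DMSO.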
compound,measurement,setting,value
CCn1cc(C(=O)O)c(=O)c2cc(F)c(N3CCNCC3)cc21,max response,[1],1.43% (inactive) and -0.58% (inactive)
same,viability (% of control),[2],104%
same,Potency,[3],inactive
same,Potency,[4],inactive
CC(C)C1CCC(C(=O)N[C@H](Cc2ccccc2)C(=O)O)CC1 (some centres not stated),"parasite growth, % of DMSO control",[5],87.2%
same,"parasite growth remaining, % of DMSO control (lower = more inhibition)",[6],118%
same,"parasite growth, % of control (lower = inhibition)",[7],109%
same,"growth, % of control",[8],85.4%
same,viability (% of control),[2],99.1%
same,Potency,[3],inactive
same,Potency,[4],inactive
CC[C@H](NC(C)C)[C@H](O)c1ccc(O)c2[nH]c(=O)ccc12,max response,[1],0.956% (inactive)
same,"parasite growth, % of DMSO control",[5],96.3%
same,"parasite growth remaining, % of DMSO control (lower = more inhibition)",[6],107%
same,"parasite growth, % of control (lower = inhibition)",[7],92.5%
same,"growth, % of control",[8],96.3%
same,viability (% of control),[2],121%
same,Potency,[3],inactive
same,Potency,[4],inactive
COC(=O)Nc1nc2ccc(Sc3ccccc3)cc2[nH]1,"parasite growth, % of DMSO control",[5],75.4%
same,"parasite growth remaining, % of DMSO control (lower = more inhibition)",[6],99.3%
same,"parasite growth, % of control (lower = inhibition)",[7],18.7%
same,"growth, % of control",[8],102%
same,viability (% of control),[2],18.7%
same,Potency,[3],inactive
same,Potency,[4],inactive
CN(C)CCc1c[nH]c2ccc(C[C@H]3COC(=O)N3)cc12,"parasite growth, % of DMSO control",[5],107%
same,"parasite growth remaining, % of DMSO control (lower = more inhibition)",[6],92.5%
same,"parasite growth, % of control (lower = inhibition)",[7],73.2%
same,"growth, % of control",[8],91.4%
same,viability (% of control),[2],99.9%
same,Potency,[3],inactive
O=P(O)(O)C(O)(Cc1cccnc1)P(=O)(O)O,max response,[1],8.36% (inactive)
same,"parasite growth, % of DMSO control",[5],71.4%
same,"parasite growth remaining, % of DMSO control (lower = more inhibition)",[6],99.5%
same,"parasite growth, % of control (lower = inhibition)",[7],80.5%
same,"growth, % of control",[8],100%
same,viability (% of control),[2],125%
same,Potency,[3],inactive
same,Potency,[4],inactive
CC(N)C12CC3CC(CC(C3)C1)C2 (configuration not stated),max response,[1],26.1% (inactive)
same,"parasite growth, % of DMSO control",[5],76.2%
same,"parasite growth remaining, % of DMSO control (lower = more inhibition)",[6],12.6%
same,"parasite growth, % of control (lower = inhibition)",[7],32.1%
same,"growth, % of control",[8],96.9%
same,viability (% of control),[2],105%
same,Potency,[3],inactive
N[C@@H](Cc1ccc(O)c(O)c1)C(=O)O,max response,[9],13.2% (inactive)
same,outcome,[10],inactive
same,outcome,[11],inactive
same,outcome,[12],inactive
same,max response,[1],20.2% (inactive)
same,max response,[13],4.23% (inactive)
same,Potency,[14],inactive
same,"parasite growth, % of DMSO control",[5],85.4%
same,"parasite growth remaining, % of DMSO control (lower = more inhibition)",[6],114%
same,"parasite growth, % of control (lower = inhibition)",[7],64.9%
same,"growth, % of control",[8],84%
same,viability (% of control),[2],93.8%
same,Potency,[3],inactive
same,Potency,[4],inactive
CCOCC(O)COc1ccc(NC(=O)CC[S+](C)C)cc1 (configuration not stated),"parasite growth, % of DMSO control",[5],84%
same,"parasite growth remaining, % of DMSO control (lower = more inhibition)",[6],103%
same,"parasite growth, % of control (lower = inhibition)",[7],97.7%
same,"growth, % of control",[8],99.4%
same,viability (% of control),[2],110%
same,Potency,[3],inactive
same,Potency,[4],inactive
Cc1nnc(C(=O)NC(C)(C)c2nc(C(=O)NCc3ccc(F)cc3)c(O)c(=O)n2C)o1,max response,[1],3.93% (inactive)
same,"parasite growth, % of DMSO control",[5],83.6%
same,"parasite growth remaining, % of DMSO control (lower = more inhibition)",[6],91.4%
same,"parasite growth, % of control (lower = inhibition)",[7],81.9%
same,"growth, % of control",[8],79.5%
same,viability (% of control),[2],134%
same,Potency,[3],inactive
O=C(O)CSCC(=O)NC1CCSC1=O (configuration not stated),max response,[1],-6.62% (inactive)
same,"parasite growth, % of DMSO control",[5],102%
same,"parasite growth remaining, % of DMSO control (lower = more inhibition)",[6],139%
same,"parasite growth, % of control (lower = inhibition)",[7],124%
same,"growth, % of control",[8],99.2%
same,viability (% of control),[2],112%
same,Potency,[3],inactive
same,Potency,[4],inactive
CNC(=O)c1cc(Oc2ccc(NC(=O)Nc3ccc(Cl)c(C(F)(F)F)c3)cc2)ccn1,max response,[1],-3.89% (inactive) and 12.7% (inactive) and 20% (inactive)
same,remaining parasite growth % (stronger effect = lower value),[15],31.5% and 9.84%
same,"activity, percent of control",[16],29.9% and 20%
same,"remaining proliferation (% of control), lower = more inhibition",[17],3.29% and 1.23%
same,"parasite growth, % of DMSO control",[5],15.4%
same,"parasite growth remaining, % of DMSO control (lower = more inhibition)",[6],14%
same,"parasite growth, % of control (lower = inhibition)",[7],33%
same,"growth, % of control",[8],12.2%
same,viability (% of control),[2],9.69%
same,Potency,[3],inactive
same,Potency,[4],inactive
CCCCc1oc2ccc(NS(C)(=O)=O)cc2c1C(=O)c1ccc(OCCCN(CCCC)CCCC)cc1,"parasite growth, % of DMSO control",[5],7.48%
same,"parasite growth remaining, % of DMSO control (lower = more inhibition)",[6],6.73%
same,"parasite growth, % of control (lower = inhibition)",[7],18.2%
same,"growth, % of control",[8],7.93%
same,viability (% of control),[2],4.81%
same,Potency,[3],inactive
same,Potency,[4],inactive
Cc1cccc(Nc2ccncc2S(=O)(=O)NC(=O)NC(C)C)c1,max response,[1],-10.6% (inactive)
same,"parasite growth, % of DMSO control",[5],93.3%
same,"parasite growth remaining, % of DMSO control (lower = more inhibition)",[6],104%
same,"parasite growth, % of control (lower = inhibition)",[7],125%
same,"growth, % of control",[8],95.2%
same,viability (% of control),[2],107%
same,Potency,[3],inactive and 18.7 µM (active)
same,Potency,[4],inactive
CCCOc1ccc(C(=O)OCCN(CC)CC)cc1N,max response,[1],14.8% (inactive)
same,"parasite growth, % of DMSO control",[5],100%
same,"parasite growth remaining, % of DMSO control (lower = more inhibition)",[6],88.7%
same,"parasite growth, % of control (lower = inhibition)",[7],111%
same,"growth, % of control",[8],63.6%
same,viability (% of control),[2],105%
same,Potency,[3],inactive
same,Potency,[4],inactive
